Measured values from PubChem BioAssay (NCATS).
Calls of active or inactive are those of the source.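 The calls were made as follows: active = compounds whose dose series gives a full or clear partial fitted curve of increased nuclear translocation; inconclusive = weak partial curve or effect only at the top dose; inactive = no dose-dependent translocation response.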

Biological target: Glucocorticoid receptor (Homo sapiens) (UniProt P04150)
Test: GR-GFP Redistribution (AID 450)
Conditions: U2OS GR-GFP nuclear translocation, laser cytometry, 2 h; series mostly up to 20.6 µM
Potency is read from the fitted curve at half-maximal effect.

Sequence of Glucocorticoid receptor (Homo sapiens) (P04150 whole entry, looked up): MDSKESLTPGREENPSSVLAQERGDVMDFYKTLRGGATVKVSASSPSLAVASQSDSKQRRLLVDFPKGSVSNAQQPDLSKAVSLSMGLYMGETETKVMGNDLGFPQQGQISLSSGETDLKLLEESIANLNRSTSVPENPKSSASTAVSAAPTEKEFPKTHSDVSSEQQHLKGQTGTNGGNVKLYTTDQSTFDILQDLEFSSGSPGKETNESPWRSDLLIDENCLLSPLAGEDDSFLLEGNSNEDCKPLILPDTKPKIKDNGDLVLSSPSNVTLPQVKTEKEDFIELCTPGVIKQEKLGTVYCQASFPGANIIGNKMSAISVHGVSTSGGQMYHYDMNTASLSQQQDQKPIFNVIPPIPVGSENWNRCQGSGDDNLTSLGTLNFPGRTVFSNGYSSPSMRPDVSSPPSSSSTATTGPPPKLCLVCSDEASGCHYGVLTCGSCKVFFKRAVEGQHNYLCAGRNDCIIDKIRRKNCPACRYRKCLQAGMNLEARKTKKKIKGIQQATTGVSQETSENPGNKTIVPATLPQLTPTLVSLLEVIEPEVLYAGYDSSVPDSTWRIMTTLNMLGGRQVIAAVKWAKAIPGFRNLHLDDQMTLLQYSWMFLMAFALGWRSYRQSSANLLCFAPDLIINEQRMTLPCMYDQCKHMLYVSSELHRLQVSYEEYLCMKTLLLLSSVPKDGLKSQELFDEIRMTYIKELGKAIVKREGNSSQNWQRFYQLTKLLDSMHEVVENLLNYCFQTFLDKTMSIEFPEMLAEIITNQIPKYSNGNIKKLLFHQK

Potency, inactive:
CCCNC(=O)N(C)c1nncnc1C(=O)NC > 20.6 µM, Cc1cc(C)nc(N(C#N)S(=O)(=O)c2ccccc2Cl)n1 > 20.6 µM, COc1ccc(N2C(=O)CN=C2Nc2nc(C)cc(C)n2)cc1 > 20.6 µM, C=CCn1cnc2c(c1=O)c1nc3ccccc3nc1n2-c1ccc(C)cc1 > 20.6 µM, CC1(C)Cc2ccccc2-c2c1c(=O)n(-c1ccccc1)c1nnnn21 > 20.6 µM, O=S(=O)(c1ccccc1)N1CCC(N2CCN(c3ccccc3)CC2)CC1 > 20.6 µM, Cc1c(NC(=O)C(CC(=O)O)NCc2ccco2)c(=O)n(-c2ccccc2)n1C (stereo not given) > 20.6 µM, CC1=C(c2ccc(Cl)cc2)[N+](=O)C(C)(C)N1[O-] > 20.6 µM, COc1ccc(CNC(=O)[C@H](C)NC(=O)C2CCN(S(=O)(=O)c3ccc(C)cc3)CC2)cc1 > 20.6 µM, Cc1cc(=O)oc2cc(OCC(=O)NCc3cccnc3)ccc12 > 20.6 µM, Cn1c(OCc2cccnc2)nc2c1c(=O)n(Cc1ccc(Cl)cc1)c(=O)n2C > 20.6 µM, COC(=O)c1ccc(C2/C(=C(\O)c3cccc(OC)c3)C(=O)C(=O)N2CCCN(C)C)cc1 (stereo not given) > 20.6 µM, CN(C)CCCOC(=O)C1c2ccccc2Oc2ccccc21 > 20.6 µM, CCCCCc1nc2sc3c(c2c(=O)n1N)CCC3 > 20.6 µM, N#C/C(C(=O)N1CCOCC1)=C1/SC(Cc2ccccc2)C(=O)N1c1ccccc1 (stereo not given) > 20.6 µM, Cc1nnc2n(-c3ccccc3)c(=O)c3c4c(sc3n12)COC(C(C)C)C4 (stereo not given) > 20.6 µM, COc1ccc2c(=O)c(-c3nc(C)cs3)coc2c1 > 20.6 µM, Cc1cc(=O)oc(C)c1C(=O)NCCc1ccccc1 > 20.6 µM, CC(C)Cc1[nH]c(=O)c(C#N)c2c1CCCC2 > 20.6 µM, COc1ccc(/C=N/n2cncn2)cc1COc1ccc(NC(C)=O)cc1 > 20.6 µM, O=c1c(-c2ccc(Cl)cc2)[n+]([O-])c2ccccc2n1O > 20.6 µM, C/C(NC(=O)c1ccccc1F)=C1\C(=O)C[C@@H]2[C@H]1C2(C)C > 20.6 µM, COc1cccc(C2/C(=C(/O)c3cnn(-c4ccccc4)c3C)C(=O)C(=O)N2CCN(C)C)c1 (stereo not given) > 20.6 µM, N#Cc1c(NCCN)nc(NCc2ccccc2)c2c1CCN(Cc1ccccc1)C2 > 20.6 µM, COc1ccc(C(=O)Cn2c(N3CCCCC3)nc3c2c(=O)n(C)c(=O)n3C)cc1OC > 20.6 µM, COc1ccc(-c2nc3n(c2Br)CCC3)cc1 > 20.6 µM, CCOC(=O)c1ccc(CSc2ncn[nH]2)o1 > 20.6 µM, CCOc1ccc(CCNC(=O)C(O)c2ccccc2)cc1 (stereo not given) > 20.6 µM, CN(CCNC(=O)c1ccc(/C=N/O)nc1)Cc1ccccc1 > 20.6 µM, COC(=O)CSc1nc(C)c(C(C)=O)cc1C#N > 20.6 µM, O=C(NCCCn1ccnc1)C(Cc1ccccc1)N1C(=O)c2ccccc2C1=O (stereo not given) > 20.6 µM, Cn1ncc(N=Cc2ccccc2O)c1C(=O)Nc1ccccc1 > 20.6 µM, O=C(COc1ccc(F)cc1)OCCN1CCOCC1 > 20.6 µM, O=C1OC(N2CCN(C/C=C/c3ccccc3)CC2)c2ccccc21 (stereo not given) > 20.6 µM, CC(=O)O[C@@]12CO[C@@H]1C[C@H](O)[C@@]1(C)C(=O)[C@H](O)C3=C(C)[C@@H](OC(=O)[C@H](O)[C@@H](NC(=O)OC(C)(C)C)c4ccccc4)C[C@](O)([C@@H](OC(=O)c4ccccc4)[C@H]21)C3(C)C > 20.6 µM, CCN(CC)CCn1c(O)c(N=O)c2ccccc21 > 20.6 µM, CCN(CC)CCOC(=O)C1(c2ccc(OC)c(OC)c2)CCCC1 > 20.6 µM, CCCOc1ccccc1C(=O)NCCCC(=O)O > 20.6 µM, Cc1ccc(C2C(C(=O)c3cc4ccccc4o3)=C(O)C(=O)N2CCN(C)C)o1 (stereo not given) > 20.6 µM, CN(C)c1cccc2c(S(=O)(=O)N3CCOCC3)cccc12 > 20.6 µM
